In the library only some 1.3% were active in any assay of this set; here they are far more common.
Bfl-1 A1 inh – inhibitors of the anti-apoptotic protein A1, read as caspase activation | MEF A1-2A-BIM cells, Caspase-Glo 3/7 luminescence, 3 h; percent of clofoctol response, vehicle zero | caspase activation, % (test concentration not listed) | 0.066% of 330,000 active | AID 2462;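 active means over half of replicate activation scores above 10%, or exactly half above 10 with the replicate mean above 10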
NTR1 agonist – activates human neurotensin receptor 1; P30989; NTR1-U2OS beta-arrestin-GFP spot imaging, agonist mode; activation, % at 20 µM; 0.17% of 330,000 active; AID 493036;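 active means activation at or above 40% of the spot to cytoplasm intensity ratio, with at least 20 cells analyzed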
Beta2AR agonist – human beta-2 adrenergic receptor agonism by FAP; AID 504454; Am2.2-beta2AR cells, FAP receptor internalization, flow cytometry; 0.43% of 340,000 active; response, % (concentration not given with the values);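 active means response above a set limit, near 3 SD of response in nonfluorescent compounds, cut at about 42% in these data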
Target sequence (P07550 whole entry, looked up): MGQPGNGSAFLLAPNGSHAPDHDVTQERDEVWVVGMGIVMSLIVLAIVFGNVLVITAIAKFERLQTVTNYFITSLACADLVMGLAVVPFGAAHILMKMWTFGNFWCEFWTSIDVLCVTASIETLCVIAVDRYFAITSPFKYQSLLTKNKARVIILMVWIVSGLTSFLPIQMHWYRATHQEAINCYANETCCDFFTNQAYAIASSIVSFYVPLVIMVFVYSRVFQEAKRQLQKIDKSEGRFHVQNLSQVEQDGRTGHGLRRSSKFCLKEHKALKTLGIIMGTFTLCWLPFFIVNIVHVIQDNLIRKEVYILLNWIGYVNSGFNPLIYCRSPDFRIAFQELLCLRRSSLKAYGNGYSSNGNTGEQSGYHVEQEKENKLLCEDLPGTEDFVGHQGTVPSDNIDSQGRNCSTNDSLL
VLA-4 inh – inhibition in a human VLA-4 binding assay. P13612. VLA-4 expressing cells, ligand binding flow cytometry. inhibition, % (about 7 µM as worked out from the volumes in the protocol). 0.2% of 330,000 active; in the data active means inhibition above about 50%
GRK2 aptamer HTS – human GRK2 inhibition via aptamer displacement; bead flow cytometry, FAM-aptamer displacement from GRK2; inhibition of aptamer binding, % at 10 µM; AID 488847; 0.59% of 330,000 active;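 active means inhibition of aptamer binding above 40%, roughly 3 SD of noise, on plates passing a quality check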;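 further: median bead fluorescence of bound FAM aptamer so fluorescent compounds give negative values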
Large screens that a line does not name were inactive.

C=C(C)C(=O)Nc1cccc(C2=NOC3(C2)C[C@@H](C(N)=O)N(C(=O)/C(C)=C/C)C3)c1 (stereo partly specified)	GRK2 aptamer HTS 94.0 (no result: Beta2AR agonist)
CCN1CCN(c2nc(N)c([N+](=O)[O-])c(Nc3ccc(C)c(C)c3)n2)CC1	Beta2AR agonist 62.5
Cc1cccc(N2CCN(c3nc4ccccc4n4cnnc34)CC2)c1C	Beta2AR agonist 42
COc1ccc(OCC(=O)NNc2c3ccccc3nc3ccccc23)cc1	NTR1 agonist 58.1
Cc1ccc(NC(=O)c2sccc2C)cc1S(=O)(=O)N(C)C	none
CCOC(=O)CN1C(=O)C2(OCCCO2)c2cc(Br)ccc21	none
O=C(NCc1cccs1)C1CCC(=O)N(Cc2cccc(C(F)(F)F)c2)C1 (stereo unspecified)	none
COC(=O)c1ccccc1NC1=C/C(=N\S(=O)(=O)c2ccc(C(=O)O)cc2)c2ccccc2C1=O	Beta2AR agonist 61
CC(=O)N1/C(=C/c2ccc(N(C)C)cc2)C(=O)c2ccccc21	Beta2AR agonist 45 (no result: Bfl-1 A1 inh, NTR1 agonist, VLA-4 inh, GRK2 aptamer HTS)
CC1=NOC(=O)/C1=C\c1ccc(-c2ccc(Br)cc2)o1	Beta2AR agonist 82.6 (no result: Bfl-1 A1 inh, NTR1 agonist, VLA-4 inh, GRK2 aptamer HTS)
COc1ccccc1-n1ccnc(SCC(=O)NCCc2ccccc2)c1=O	none
COc1ccc(C(=O)/C=C/C(=O)N(CC(=O)NC2CCCCC2)Cc2ccccc2OC)c(O)c1	Beta2AR agonist 94.9 (no result: Bfl-1 A1 inh, NTR1 agonist, VLA-4 inh, GRK2 aptamer HTS)
FC(F)(F)c1cnc(Oc2ccccc2-c2nnco2)c(Cl)c1	GRK2 aptamer HTS 58.0
Cc1ccccc1-c1nc2cc(Cl)ccc2o1	none
C=CCc1ccccc1Oc1cc(OC)nc(N)n1	none (no result: Bfl-1 A1 inh, VLA-4 inh, GRK2 aptamer HTS)
CC(C)c1ccc2[nH]c(O)c(N=NC(=O)c3ccc(CSc4nncn4C)cc3)c2c1	Beta2AR agonist 45.0
COc1ccc(-c2csc(Nc3ncccc3C)n2)cc1OC	none
COC(=O)c1cc(=O)n(Cc2ccc(OC)c(OC)c2)c(=Nc2ccc(F)cc2)s1	Beta2AR agonist 72
O=C1C=CC2(O[C@H](c3ccccc3)[C@@H](c3ccccc3)O2)[C@H](Sc2ccccc2O)C1	Beta2AR agonist 42 (no result: Bfl-1 A1 inh, NTR1 agonist, VLA-4 inh, GRK2 aptamer HTS)
CC(C)N(Cc1ccccc1)C(=O)CN1C(=O)COc2ccc(S(=O)(=O)N3CCCCCC3)cc21	none
O=C(NCc1cccnc1)/C(=C\c1ccc(-c2ccc(Cl)c(Cl)c2)o1)S(=O)(=O)c1ccccc1	Beta2AR agonist 95.2 (no result: NTR1 agonist)
O=C(N/N=C/c1cccc([N+](=O)[O-])c1)c1cc[n+](CCO)cc1	Beta2AR agonist 46
CC1=NOC(=O)/C1=C/c1ccc(-c2ccc(Cl)cc2)o1	Beta2AR agonist 65.2
CCOC(=O)c1ccc(S(=O)(=O)NNC(=O)COc2ccc(C)cc2)cc1	GRK2 aptamer HTS 92
Cc1ccc(S(=O)(=O)/N=C2/C=C(Sc3ncn[nH]3)C(=O)c3ccccc32)cc1	Beta2AR agonist 85 (no result: NTR1 agonist)
O=C(CCc1nc2ccccc2s1)NC1CCOC1=O (stereo unspecified)	none
C#CCOCCOCCOCCNc1nc(N2CCN(C(=O)CCCCCCCCCCNC(=O)Cn3cc(C[C@@H](C)O)nn3)CC2)nc(N2CCN(C(=O)CCCCCCCCCCNC(=O)[C@H](CCCN=C(N)N)n3cc(C[C@@H](C)CC)nn3)CC2)n1	Beta2AR agonist 57
CCOc1ccc(C(=O)NCCCN2CCOCC2)cc1OCC	none
Cc1cc(C)cc(NC(=S)N2CCC(NC(=O)c3ccco3)CC2)c1	none
CCCCN(C(=O)c1cccc(-n2cccc2)c1)c1c(N)n(CCCC)c(=O)[nH]c1=O	none
CC(=O)Nc1ccc(N2CC(C)(C)C2=O)cc1	none
Cc1ccccc1-n1nc(-c2cccnc2)cc1C(=O)NN	none
COc1ccc(OC)c(NS(=O)(=O)c2ccc(SC)cc2)c1	none
CC1=CC(C)(C)NC(=S)N1C(C)c1ccccc1 (stereo unspecified)	none
O=C(OCn1ncc(Cl)c(Cl)c1=O)c1cccc(C(F)(F)F)c1	Bfl-1 A1 inh inconclusive
O=C(Nc1nnc(-c2ccco2)o1)c1ccc(Cl)s1	none
CN(C)c1nc(N(C)C)nc(N(C)C)n1	none
CN(C)CCCNC(=S)NCC(c1ccc(Cl)cc1Cl)c1c[nH]c2ccccc12 (stereo unspecified)	Beta2AR agonist 47
Cc1ccc(Cn2ncc3c(N4CCN(Cc5ccc(Cl)cc5)CC4)ncnc32)cc1	none
Cc1cc2c(n1-c1ccc(C(=O)O)cc1)CCCCC2	GRK2 aptamer HTS 68.0 (no result: Beta2AR agonist)
CCCNC(=O)CS(=O)(=O)c1ccccc1	none
COc1cc2nc(SCc3ccc(Cl)cc3Cl)n(Cc3cccs3)c(=N)c2cc1OC	none
CCCCCN(C(=O)CCC(=O)OCc1ccccc1C(F)(F)F)c1c(N)n(CCCC)c(=O)[nH]c1=O	GRK2 aptamer HTS 47.0
NS(=O)(=O)c1ccc(N/N=C/c2cn(-c3ccccc3)nc2-c2ccccc2)c([N+](=O)[O-])c1	Bfl-1 A1 inh 5.8, Beta2AR agonist 81
Cc1ccccc1OCCn1c(S(=O)(=O)O)nc2c(N)ncnc21	none
O=C(Nc1ccc2nc(-c3ccco3)c(-c3ccco3)nc2c1)N1CCCCCC1	GRK2 aptamer HTS 52.0 (no result: Beta2AR agonist)
C=C(C)C(=O)Nc1cccc(C2=NOC3(C2)C[C@H](C(N)=O)N(C(=O)CC)C3)c1 (stereo partly specified)	GRK2 aptamer HTS 72.0
COc1ccc(NC(=O)CNC(=O)c2nn(-c3ccc(OC)cc3OC)c(=O)c3ccccc23)c(OC)c1	none
Cn1cnc2nc(Cl)nc(Cl)c21	Beta2AR agonist 62 (no result: Bfl-1 A1 inh, NTR1 agonist, VLA-4 inh, GRK2 aptamer HTS)
COc1ccc(Nc2ccnc3ccccc23)cc1	none
COc1cccc(OC)c1C(=O)Nc1ccnn1C	none
C=CCN1C(=O)c2ccc(C(=O)N(C)CC(=O)Nc3ccccc3Br)cc2C1=O	none
COc1ccc(C(=O)/C=C/C(=O)N(CC(=O)NC2CCCCC2)Cc2ccccc2)c(O)c1	Beta2AR agonist 110.7 (no result: Bfl-1 A1 inh, NTR1 agonist, VLA-4 inh, GRK2 aptamer HTS)
CSC(SC)=C(C#N)C(=O)c1ccccc1	Bfl-1 A1 inh 6.7, Beta2AR agonist 70.3
COc1ccc(CNC(=O)CCS(=O)(=O)c2ccc3c(c2)NC(=O)C(C)S3)cc1 (stereo unspecified)	none
COc1ccccc1N1CCN(C(=O)C2CCC(CNS(=O)(=O)c3ccc(NC(C)=O)cc3)CC2)CC1 (stereo unspecified)	none
S=c1[nH]nc(Cc2cccs2)n1-c1ccccc1	none
CC[C@]12c3[nH]c4ccc(OC)cc4c3CCN1C(=O)C(CC(=O)NCC13CC4CC(CC(C4)C1)C3)C[C@@H]2C(=O)N1CCN(C(=O)c2ccco2)CC1 (stereo partly specified)	GRK2 aptamer HTS 43.0 (no result: Bfl-1 A1 inh, VLA-4 inh)
Cc1ccc(C2=NN(C(=O)CCl)C(c3ccco3)C2)o1 (stereo unspecified)	none (no result: Bfl-1 A1 inh, VLA-4 inh, GRK2 aptamer HTS)
CC(C)O/C(=N/S(=O)(=O)c1ccc(Cl)cc1)c1ccccc1	none (no result: Bfl-1 A1 inh, NTR1 agonist, VLA-4 inh, GRK2 aptamer HTS)
C=C1CC(Cn2cc(Br)c(=O)[nH]c2=O)(c2ccc(-c3ccccc3)cc2)OC1=O (stereo unspecified)	Beta2AR agonist 50.8 (no result: Bfl-1 A1 inh, NTR1 agonist, VLA-4 inh, GRK2 aptamer HTS)
Cc1ccc(C2=NOC(=O)/C2=C\c2ccc(C)o2)cc1	Beta2AR agonist 56.1

High-throughput results as filed in PubChem.
